Results: PubChem BioAssay AID587 (National Center for Advancing Translational Sciences (NCATS), 2007)
Screen size: about 59,000 compounds; about 35 (0.06%) were called active. Inconclusive results (about 19%) are left out. The sample holds actives, similar compounds and a random draw of the others, so the mix is not that of the screen. No stated cut-off is given here; in the data, active means max dye-equivalent concentration above about 10 nM; inconclusive means between about 1.1 nM and that limit; inactive means weaker than that.

Test: qHTS Assay for Spectroscopic Profiling in Texas Red Spectral Region
Settings: Compound fluorescence, Texas Red channel, 547/618 nm; stronger effect = higher value
Text: NIH Molecular Libraries Screening Centers Network [MLSCN] NIH Chemical Genomics Center [NCGC] […] Occasionally, the artifactual effect may originate from the compound#s own spectral or other biophysical properties which generally tend to track its assay concentration. Pre-screening/profiling the library with respect to the compounds# spectral properties should help one exclude false positives early on. While the most informative fluorescent profiling data set is obtained by performing a full excitation and emission scan of each well by using a monochromator-based plate reader, such an approach is practical only on a very limited scale as scanning each well requires long time. An alternative approach, applied here, is to perform plate reader scans using selected excitation and emission wavelength pairs to generate a multidimensional relational database that correlates compound concentration and the respective relative fluorescence intensity at a given wavelength set. A standard curve of Texas Red (TR) present on each plate as six-point concentration series, was used to compute a normalized fluorescence response, termed dye-equivalent concentration, for each compound at each concentration.
NCGC Assay Protocol Summary: Buffer: 100 mM Tris buffer, pH 8.0 Dye standard plate: The wells in columns 1 through 4 of a Kalypsys polypropylene 1536-well compound plate were filled with standard solutions of fluorophore corresponding to the spectral region of interest. Solutions of TR were placed in the following wells: U1, V1: 3 mM, U2, V2: 300 uM, U3, V3: 30 uM, U4, V4: zero (DMSO), W1, X1: 3 uM, W2, X2: 900 nM, W3, X3: 300 nM, W4, X4: zero (DMSO). Assay Steps: Six uL of buffer were dispensed to 1536-well Greiner black plates. Compounds and dye standards (23 nL) were transferred via Kalypsys PinTool. The plates were incubated for 15 min at room temperature, and then read on ViewLux (Perkin-Elmer) High-throughput CCD imager using 547 nm and 618 nm excitation and emission filter set. Keywords: NIH Roadmap, MLSCN, MLI, MLSMR, qHTS, NCGC, Texas Red, Fluorescent Profiling.

Structure (SMILES) | max dye-equivalent concentration
O=c1c(CCc2ccccc2)nc2cnc(N3CCNCC3)nc2n1Cc1cccs1 | inactive
O=C(NCc1ccco1)c1cnn2c(C(F)(F)F)cc(-c3ccco3)nc12 | inactive
Cc1ccc(C(=O)Nc2nnc(-c3cccs3)s2)cc1C | inactive
Cc1nn2c3ccccc3nc2n(C)c1=O | inactive
Cc1nc2cnc(N3CCN(C)CC3)nc2n(CCC#N)c1=O | inactive
O=c1c(-c2cc(F)cc(F)c2)nc2cnc(Oc3ccccc3)nc2n1C[C@H]1CCCO1 | inactive
O=c1c(-c2ccc(F)cc2)nc2cnc(N3CCOCC3)nc2n1-c1ccccc1 | inactive
CCC(C)(C(=O)NC1CCCC1)N(C(=O)CNC(C)=O)c1ccc(C)cc1 (stereo unspecified) | inactive
Cc1ccc2nc(-c3ccc(SCC(=O)Nc4cc(C)on4)nc3)[nH]c2c1 | inactive
CCOCCOC(=O)C1=C(C)N(C)C(=O)NC1c1ccccc1F (stereo unspecified) | inactive
COc1ccc(C(C)=O)cc1COC(=O)Cn1cnc2ccccc2c1=O | inactive
COc1ccc(Cl)cc1NC(=O)c1oc(C)nc1C | inactive
Cc1cc(NC(=O)Cn2nc(C(F)(F)F)c3c2CCCC3)no1 | inactive
COc1ncc2nc(-c3ccc(Cl)cc3)c(=O)n(C)c2n1 | inactive
COc1ccc(N2CCN(C(=O)CSc3nnc4ncccn34)CC2)cc1 | inactive
Oc1ccc2ccccc2c1C=NCc1c(O)ccc2ccccc12 | inactive
COc1cccc(Cn2c(=O)c(CCc3ccccc3)nc3cnc(N(C)C)nc32)c1 | inactive
COc1ccc(C(=O)N(CCN2CCOCC2)CC(=O)NC2CCCC2)cc1OC | inactive
Cc1c(S(=O)(=O)O)ccc(N=Nc2c(O)c(C(=O)O)cc3ccccc23)c1Cl | inactive
O=C(O)CS(=O)c1ccc2c3c(cccc13)C(=O)c1ccccc1-2 (stereo unspecified) | inactive
CC(C)NC(=O)N1CC[C@@]2(CCCN(C(=O)c3ccco3)C2)C1 | inactive
COc1ccc(-c2ccnc(SCC(=O)N3CCOCC3)n2)cc1 | inactive
CC(C)[C@H](NC(=O)Nc1ccc(S(N)(=O)=O)cc1)C(=O)O | inactive

Structure (SMILES) | max dye-equivalent concentration
CCCC(=O)N1c2ccc(-c3csc(N)n3)cc2CC1C (stereo unspecified) | inactive
COC(=O)N1CCC2(CCCN(c3ccncc3)C2)CC1 | inactive
CC(C)C(NC(=O)c1cccc(S(=O)(=O)N2CCOCC2)c1)C(=O)NCCc1ccccn1 (stereo unspecified) | inactive
CS(=O)(=O)N(CC(=O)NCc1ccco1)c1ccc2c(c1)OCO2 | inactive
O=C(OCC(O)C(O)COC(=O)c1ccccc1)c1ccccc1 (stereo unspecified) | inactive
CC[C@H](c1ccccc1)c1cc(C(C)(C)C)cc(C(C)(C)C)c1O | inactive
CC(C)c1nc2oc3c(N4CCN(C)CC4)ncnc3c2c2c1CCC2 | inactive
CSc1ncccc1C(=O)OCC(=O)N1CCOCC1 | inactive
COc1ccc(-c2c3c(=O)n(C)c(=O)n(C)c3cn2NC(C)=O)cc1 | inactive
CCOC(=O)c1cnc2sccn2c1=O | inactive
CCCCCNC(=O)Cc1ccc(OC)cc1 | inactive
CCOc1ccc(CCNC(=O)C2CCN(c3ccc(N4CCOCC4)nn3)CC2)cc1OCC | inactive
COc1ccc(-c2nc3cnc(OC)nc3n(Cc3ccc(F)cc3)c2=O)cc1 | inactive
CCCCn1c(SCC(=O)N2CCC(C(=O)OCC)CC2)nc2cc(S(N)(=O)=O)ccc21 | inactive
O=C1NC(=O)[C@@](Cc2ccccc2)(c2cccnc2)N1 | inactive
CC(C)C1N=C2c3ccccc3N=C(SCC(=O)c3ccc(O)c(O)c3)N2C1=O (stereo unspecified) | inactive
CCOC(=O)C1CCCCN1Cc1ccc(OC)c(OC)c1OC (stereo unspecified) | inactive
CC(C)C(=O)Nc1cccc(C(=O)Nc2ccc3c(c2)OCO3)c1 | inactive
CC1Cn2c(nnc2-c2cccs2)S1 (stereo unspecified) | inactive
CCc1ccccc1N(CC(=O)N1CCN(c2ccccc2F)CC1)S(C)(=O)=O | inactive
COCCn1c(=O)c(CCc2ccccc2)nc2cncnc21 | inactive
N#Cc1ccc(OCCN2C(=O)NC3(CCSC3)C2=O)cc1 (stereo unspecified) | inactive
N#CCCn1c(=O)c(-c2cc(F)cc(F)c2)nc2cnc(Oc3ccccc3)nc21 | inactive

Structure (SMILES) | max dye-equivalent concentration
COCCn1c(=O)c(-c2cc(F)cc(F)c2)nc2cncnc21 | inactive
COc1ccccc1NC(=O)CSc1nc2sc(C)c(C)c2c(=O)n1Cc1ccco1 | inactive
Cc1cccc2cc(CN(Cc3nnnn3Cc3ccccc3)C3CCCC3)c(=O)[nH]c12 | inactive
COc1ccc2oc(=O)c(C(=O)N3CCN(c4ccccc4F)CC3)cc2c1 | inactive
Cc1nc2cnc(N3CCNCC3)nc2n(Cc2ccc(F)cc2)c1=O | inactive
CSc1ccc(-c2c(C#N)c(N)nc3c2c(C)nn3-c2ccccc2)cc1 | inactive
O=C(CN(c1ccc2c(c1)OCCO2)S(=O)(=O)c1ccccc1)Nc1ccc2c(c1)OCO2 | inactive
CCc1c(C)sc(NC(=O)c2ccc(Br)o2)c1C(=O)OC | inactive
COCCn1c(=O)c(-c2cccs2)nc2cncnc21 | inactive
COC(=O)[C@@H]1[C@H]2C[C@H]3c4[nH]c5cc(OC)ccc5c4CCN3C[C@@H]2C[C@@H](OC(=O)c2cc(OC)c(OC)c(OC)c2)[C@@H]1OC | inactive
CCOC(=O)CSc1nc2sc3c(c2c(=O)[nH]1)CC(C)(C)OC3 | inactive
COc1ccc(OC)c(C(=O)CSc2nnc(-c3cccs3)o2)c1 | inactive
Cn1c(=S)c2[nH]c(SCCCc3ccccc3)nc2n(C)c1=O | inactive
Cc1nn(-c2ccccc2)c(CC(C)(C)C(=O)O)c1C(=O)O | inactive
CS(=O)(=O)NCc1ccc(C(=O)NCc2ccccc2)cc1 | inactive
CN1CCc2c(sc3c2c(NCc2ccco2)nc2nnnn23)C1 | inactive
O=C(Cn1ccc(=O)[nH]c1=O)Nc1ccc(C(=O)O)c(O)c1 | inactive
COC(=O)CN(c1nc(C)c(Cl)c(OC)n1)S(=O)(=O)c1ccc(C)cc1 | inactive
CC(C(=O)N1CCOCC1)N1c2cccc3cccc(c23)S1(=O)=O (stereo unspecified) | inactive
Cc1cc(C(F)(F)F)n2ncc(-c3ccccc3)c2n1 | inactive
Cc1nc(NCc2ccccc2)c(C(N)=O)c2c1COC(C)(C)C2 | inactive
c1cncc(CNc2ccnc(-c3ccc4c(c3)OCO4)n2)c1 | inactive
C=C(C)CSc1nc(N)c2c3c(sc2n1)CCC3 | inactive

Structure (SMILES) | max dye-equivalent concentration
CCCS(=O)(=O)C(=C1Nc2ccccc2N1)S(=O)(=O)CCC | inactive
Cc1oc(-c2cccc(Cl)c2)[n+]([O-])c1C | inactive
CC1Cc2cc(/C(O)=C3\C(=O)C(=O)N(CCN4CCOCC4)C3c3ccccc3F)ccc2O1 (stereo unspecified) | inactive
COc1ccc(N2CCN(Cc3cc(=O)oc4ccc5ccccc5c34)CC2)cc1 | inactive
O=C(Cn1nnc(-c2ccccc2)n1)NCc1ccccc1 | inactive
CC(C)OC(=O)C(C#N)c1nc2ccccc2nc1N1CCN(Cc2ccc3c(c2)OCO3)CC1 (stereo unspecified) | inactive
CO[C@@H]1/C=C\O[C@]2(C)Oc3c(C)c(O)c4c(O)c(c(CN(C)C)c(O)c4c3C2=O)NC(=O)/C(C)=C\C=C[C@@H](C)[C@@H](O)[C@H](C)[C@@H](O)[C@H](C)[C@H](OC(C)=O)[C@@H]1C | inactive
CCNc1ncc2ncc(=O)n(Cc3cccc(OC)c3)c2n1 | inactive
CCOc1ccc(-c2nnn(CC(=O)N3CCN(c4ccc(OC)cc4)CC3)n2)cc1OCC | inactive
CN(C)c1ncc2nc(-c3ccc(F)cc3)c(=O)n(Cc3ccc(F)cc3)c2n1 | inactive
COCCn1c(=O)c(-c2ccc(OC)cc2)nc2cnc(Oc3cccc(Cl)c3)nc21 | inactive
O=c1c(-c2ccc(F)cc2)nc2cnc(N3CCNCC3)nc2n1Cc1cccs1 | inactive
O=C(O)CCC(=O)N(Cc1ccco1)c1nc(-c2ccccc2)cs1 | inactive
CC(NCCO)C(=O)C12CC3CC(CC(C3)C1)C2 (stereo unspecified) | inactive
O=C(NCC1CCCO1)C(C(=O)c1ccccc1)n1cc(Cl)ccc1=O (stereo unspecified) | inactive
CCC[C@H]1C(=O)N2C(N(C)C)=Nc3ccc(C)cc3N2C1=O | inactive
CC(CCc1ccccc1)NC(=O)c1ccc(Br)o1 (stereo unspecified) | inactive
N#Cc1ccccc1-c1ccc2ncnc(NCc3cccnc3)c2c1 | inactive
COc1ccc(NS(=O)(=O)c2ccc(NC(=O)C(C)(C(F)(F)F)C(F)(F)F)cc2)nn1 | inactive
COC(=O)c1ccccc1NC(=O)CSc1ccccn1 | inactive
CCOC(=O)c1[nH]c2ccc(C)cc2c1N=C(C)N(C)C | inactive
O=c1[nH][nH]c(=O)c2cc(N3CCCC3)ccc12 | inactive
CCCCCC(=O)Nc1ccc2oc(-c3ccncc3)nc2c1 | inactive

Structure (SMILES) | max dye-equivalent concentration
CN(c1ccccc1)c1ccc(/C=c2\s/c(=C(/C#N)C(=O)C(C)(C)C)n(Cc3ccco3)c2=O)cc1 | 54 nM (active)
O=C(NCCCCO)C(F)(F)C(F)(F)C(F)(F)C(=O)NCCCCO | inactive
Cc1cc(C)nc(SCc2nnc(SCC(=O)Nc3ncc(C)s3)n2Cc2ccco2)n1 | inactive
COc1ccc2nccc(C(=O)O)c2c1 | inactive
COc1ccc(-n2c(=O)c(C)nc3cnc(N4CCOCC4)nc32)cc1 | inactive
CCNc1nc(NCC)nc(N(C)n2cnnc2)n1 | inactive
O=C(O)[C@@H](S)[C@H](S)C(=O)O | inactive
COCCNC(=O)C(c1ccc(C)o1)N(Cc1cccs1)C(=O)c1snc(C(N)=O)c1N (stereo unspecified) | inactive
COc1ncc2nc(-c3ccc(Cl)cc3)c(=O)n(-c3ccccc3)c2n1 | inactive
O=C(CN1CCN(c2ccccn2)CC1)NCc1cccs1 | inactive
COc1ccc(C(=O)n2nc(-c3ccc(C)cc3)nc2N)cc1OC | inactive
c1ccc2c(Nc3ccncc3)nc(-c3ccc4c(c3)OCO4)nc2c1 | inactive
COc1ccc(OCc2cccc(C(=O)N3CCCC3)c2)cc1 | inactive
COCCn1c(=O)c(C)nc2cnc(N(C)C)nc21 | inactive
CCc1ccccc1NC(=O)CSc1nnc([C@@H](NC(=O)OC(C)(C)C)C(C)C)o1 | inactive
CCOCC(=O)Nc1cc(OC)c(Cl)cc1OC | inactive
COCCNC(=S)c1ccc(OC)cc1 | inactive
CC(C)c1nc(N2CCOCC2)c(C#N)c2c1COC(C)(C)C2 | inactive
CCN(CC)C(=O)N1CCN(C(=O)c2ccc(C)cn2)CC1 | inactive
